The subject of this assay is MDA-MB-468 breast. As to the kind of experiment: NCI-60 one-dose screen, 48 h (100 = growth as untreated, 0 = no growth, -100 = all killed). The note with it: 10 µM unless noted.

About 83,000 compounds went through this panel and 20% of them were active in at least one assay; those are over-represented in the sample as a whole.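 Cell lines were cultured in 96-well plates, exposed to a single compound concentration, and assessed for percent growth 48 hours later.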 Unmarked numbers belong to inactive results. Active and inactive are the calls of the source. Rule for the calls: active = growth percent below 10; inactive = the rest.

As to `CC1CCC(C(C)C)C(NNC(N)=O)C1` (stereo not drawn), the growth is 94.9%. With `CC(C)CCN(CCCNc1c2c(nc3ccccc13)CCCC2)CCC(C)C` the figure was 57.2%. In the case of `CCCCCN1C=C/C(=C\C(=O)N(C)c2ccc(OC(F)(F)F)cc2)c2ccccc21`, the growth is 80.4%. On to `CCCCCCCCCCCCCCCCCCNC(=O)[C@H]1CSC(c2ccc(F)c(OC)c2)N1` (stereo partly drawn), for which the growth was 44.1%. As for `ClC1=C(Br)C(Br)(Br)C(=C(Br)Br)C1(Br)Br`, the figure is 74.4%; as for `C/C=C/C/C=C/[C@H](C)C[C@H](O)[C@@H]1C[C@@H]2O[C@H]2/C=C/[C@H](O)[C@@H](O)/C=C/C[C@H](C)CC(=O)O1`, 99.5%. Regarding `COc1ccc(OC)c(NCC(=O)n2nc(/C=C\c3ccc(O)c(OC)c3)cc2/C=C\c2ccc(O)c(OC)c2)c1`, the growth was 12.1%. As for `O=C(Nc1nc2ccccc2s1)c1cc(-c2ccc(F)cc2)n2nc(-c3ccccc3)cc2n1`, the figure is 118%; as for `C/C=C/C1=CN2C(=O)c3cc(OC4OC(C)C(NC)C(C)(O)C4O)c(C)c(O)c3N=C[C@@H]2C1` (stereo partly drawn), -57.5% (active). For `Cc1ccc(S(=O)(=O)N/N=C/c2cn(-c3ccc(F)cc3)nc2-c2ccc(S(C)(=O)=O)cc2)cc1`, the growth was 97%. Consider `CC1(C)CC[C@]2(C(=O)O)CC[C@]3(C)C(=CC[C@@H]4[C@@]5(C)CC[C@H](NOCCCN)C(C)(C)[C@@H]5CC[C@]43C)[C@@H]2C1`, for which the growth was -45.6% (active).

With `Cc1cc(C)c(O)c(C(=O)CC(Br)C(=O)O)c1` (stereo not drawn), the growth is 74.9%.

For the compound `CC1=C(NCCN2CCCC2)C(=O)c2c(OCc3ccc(F)c(Cl)c3)cccc2C1=O`, the growth is 67.1%.

The record behind these values is PubChem BioAssay (NCI).
